Reference: article PMC4552634, “A New Set of Chemical Starting Points with Plasmodium falciparum Transmission-Blocking Potential for Antimalarial Drug Discovery” (PLoS ONE, 2015)
Where two headings read alike, the source gives them in different places. The campaign covered roughly 13,000 compounds. About 3,200 (25%) showed an effect of 50% or more. The list shows a part of the results.

System: P. falciparum stage V gametocytes
Parameters: BacTiter-Glo ATP luminescence viability of purified stage V gametocytes in 384-well plates, per cent inhibition versus DMSO
Conditions: 48 h, 5 µM, inhibitor

Structure (SMILES)	% Inhibition	% Inhibition (% Inhibition)
CCN1CCN(c2cc(C)c3cc(NC(=O)c4ccc([N+](=O)[O-])c(C)c4)ccc3n2)CC1 [TCMDC-125576]	24.57%	
Oc1ccc2nc(NCCCc3ccccc3)nc(NCCc3ccccc3)c2c1 [TCMDC-138406]	91.92%	
C#CCNC(=O)c1ccc(-c2ccnc(Nc3cccc(CCCN4CCOCC4)c3)n2)s1 [TCMDC-136764]	20.31%	
CN(C)CCCOc1ccc(-c2nc(-c3ccc4c(c3)CCC4=NO)c(-c3ccncc3)[nH]2)cc1 [TCMDC-140742]	7.087%	
CN(C)C1CCN(CC#Cc2cc3ncnc(Nc4ccc(OCc5cccc(F)c5)c(Cl)c4)c3s2)CC1 [TCMDC-138804]	11.68%	
CCN1CCC(N(Cc2ccc(-c3ccc(C(F)(F)F)cc3)cc2)C(=O)Cn2c(CCc3cccc(F)c3F)cc(=O)c3c2CCCC3)CC1 [TCMDC-141326]	67.51%	
Cc1ncccc1-c1cccc2c(NC(=O)Nc3ccc4nccc(N5CCN(C)CC5)c4c3)cccc12 [TCMDC-139369]	-6.373%	
COc1ccc(Cl)cc1NC(=O)CN(C)C(=O)c1cnn(-c2ccccc2)n1 [TCMDC-125457]	95.1%	
COC(=O)c1cccc(C#CCCOCCCCCCNC[C@H](O)c2cc(Cl)c(N)c(Cl)c2)c1 [TCMDC-138515]	25.12%	
COc1ccc2ncc(F)c(C(O)CN3CCC(NCc4ccc5c(n4)NC(=O)CO5)CC3)c2c1 (centres unmarked) [TCMDC-135530]		22.05%
O=C(NCc1cccc(C(F)(F)F)c1)C1CCCN(C(=O)c2ccc(O)c(-c3ccc(Cl)c(Cl)c3)c2)C1 (centres unmarked) [TCMDC-140885]	20.85%	
O=C(CCOc1ccccc1)NCC1CCCO1 (centres unmarked) [TCMDC-123513]	13.36%	
Cc1ccc(F)cc1-c1cc(N2CCCN(C(=O)c3ccc(Br)o3)CC2)ncn1 [TCMDC-125089]	67.99%	
COc1ccc(-c2ccc(CNCc3ccc(F)cc3)cc2)cc1S(=O)(=O)NCCN1CCCC1 [TCMDC-132282]	111.7%	
COc1cc(CCON2C(N)=NC(N)=NC2(C)C)cc(OC)c1OC [TCMDC-131368]	-0.5645%	
Cn1nc(-c2ccc(CNC3CCc4ccccc43)cc2)c2cnc(NCCN3CCCC3)nc21 (centres unmarked) [TCMDC-135033]	65.68%	
O=C(NC1CCN(Cc2ccsc2)CC1)c1ccc(-c2cccc(C(F)(F)F)c2)s1 [TCMDC-134366]	17.83%	
CNCCNCc1cccc(-c2ccc(-c3nc4cccc(C)c4[nH]3)s2)c1.O=C(O)C(F)(F)F [TCMDC-132835]	98.35%	
CN1CCN(CCCN(Cc2ccc(-c3ccc(CNCc4ccc5c(c4)OCO5)cc3)cc2)C(=O)CCC2CCCC2)CC1 [TCMDC-140561]	102.2%	
CCOc1cc(OCC)c2ccccc2c1CNCCCCCCNCc1c(OCC)cc(OCC)c2ccccc12 [TCMDC-137982]	121.9%	
CC[C@H]1C[N+]2([O-])CC[C@@H]1C[C@H]2[C@H](O)c1cc(-c2ccccc2)nc2ccc(OC)cc12 [TCMDC-141330]	6.04%	
COc1cc(C(F)(F)F)c2cc(CNCCCNc3nc4ccccc4[nH]3)[nH]c2c1 [TCMDC-140014]	33.56%	
CC1(C)N=C(N)N=C(N)N1OCc1ccc2ccccc2c1 [TCMDC-125513]	17.08%	

Structure (SMILES)	% Inhibition	% Inhibition (% Inhibition)
CN1CCC(C(=O)Nc2cccc(-c3ccc(-c4nc5ccc(C(F)(F)F)cc5[nH]4)cc3)c2)CC1 [TCMDC-132190]	21.59%	
Cc1nn(-c2ccccc2)nc1C(=O)N(Cc1ccc(-c2ccc(CNCCc3ccc(S(C)(=O)=O)cc3)cn2)cc1)C(C)CN(C)C (centres unmarked) [TCMDC-141524]	25.84%	
CC(C)(C)c1ccccc1OCCCON1C(N)=NC(N)=NC1(C)C [TCMDC-131751]	48.16%	
Cc1cc(C(=O)CN2C(=O)NC3(CCOc4ccccc43)C2=O)c(C)n1Cc1ccc(F)cc1 (centres unmarked) [TCMDC-125246]	-0.05637%	
COC(=O)c1cccc(CNCc2ccc(-c3cccc(-c4nc5cccc(C)c5[nH]4)c3)cc2)c1.O=C(O)C(F)(F)F [TCMDC-132948]	73.37%	
O=C(NCCCN1CCC(N2CCCCC2)CC1)c1ccc(N2CCOc3ccccc32)s1 [TCMDC-125271]	84.69%	
O=C(NCCc1ccccc1)N(Cc1ccccc1-c1cccc(CNCc2ccc3c(c2)OCO3)c1)C1CCN(Cc2ccccc2)CC1 [TCMDC-140614]	15.63%	
CC(=O)c1cccc(NC(=O)c2ccc(Cl)c(S(=O)(=O)N3CCc4ccccc43)c2)c1 [TCMDC-124431]	4.693%	
CCNCc1cccc(-c2ccc3ccnc(N)c3c2)c1 [TCMDC-136869]	65.98%	
CC[C@H]1CN2CCc3c([nH]c4ccccc34)[C@@H]2C[C@@H]1CC1c2cc(OC)c(OC)cc2CCN1C (some centres unmarked) [TCMDC-142011]	-85.21%	
C[C@@H](N=C(Nc1ccc(C#N)cc1O)Nc1ccccc1Cl)c1ccc(Br)cc1 [TCMDC-140257]	-91.02%	
N#CC1(CCCNCCc2ccc(O)cc2)CCCc2c(O)cccc21 (stereo not drawn) [TCMDC-137732]	-11.73%	
Cc1c(OC(C)C)nc2ccccc2c1C(=O)N[C@H](c1cccc(F)c1)C1CC1 [TCMDC-135994]	-18.71%	
Cc1cc(N[C@@H](C)C(=O)Nc2ccccc2)nc(NCCc2ccc(F)cc2)n1 [TCMDC-134798]	30.85%	
CO/C(=C\C=C\c1cc2cc(Cl)c(Cl)cc2[nH]1)C(=O)NCCCN1CCN(c2cccc(CCO)c2)CC1 [TCMDC-139549]	-37.75%	
CCOc1cc2ncnc(Nc3ccc(OCc4c(Cl)cccc4Cl)c(OC)c3)c2cc1OCC [TCMDC-131927]	-5.801%	
CCCOc1ccc(-c2nonc2NC(=O)c2cccc(OC)c2)cc1OCCC [TCMDC-124765]	56.26%	
O=C(Nc1ccc(C(F)(F)F)cc1)c1ccc(S(=O)(=O)NC2CCN(CC3CCCCC3)C2)cc1 (stereo not drawn) [TCMDC-133674]	-14.42%	
Cc1ccccc1C1CCN(c2ncc(C(=O)Nc3ccccc3)cc2Cl)CC1 [TCMDC-134630]	-30.75%	
CCN=C1NC2=C(CC(C(C)(C)C)CC2)C2(CCC(C(C)(C)C)CC2)S1 (centres unmarked) [TCMDC-131288]	95.02%	
CCCCCCCCc1c(C)[nH]c(C)c(Cl)c1=O [TCMDC-137538]	68.39%	
Nc1ncnc2nc(-c3ccc(F)cc3)cc(-c3ccc(NC(=O)c4ccccc4)cc3)c12 [TCMDC-134854]	-13.72%	
CC(C)CN(Cc1c(O)ccc2[nH]c(-c3ccc(F)cc3F)nc12)CC(C)C [TCMDC-136358]	-65.39%	

Structure (SMILES)	% Inhibition	% Inhibition (% Inhibition)
CCCN(CCCCCCN(CCC)CCc1ccc(O)c(O)c1)CCc1ccc(O)cc1 [TCMDC-131259]	-3.325%	
Cc1cc(N)nc2ccc(-c3ccc(CCN)cc3)cc12 [TCMDC-137786]	103.4%	
O=C(Nc1ccc(Cl)c(C(F)(F)F)c1)N[C@H]1CCN(CCCCCNC(=O)C2CC2c2ccc(Cl)c(Cl)c2)C1 (some centres unmarked) [TCMDC-136274]	80.05%	
COc1ccc(CNc2ccnc(-n3cnc4cc(C)c(C)cc43)n2)cc1Cl [TCMDC-135878]	49.39%	
COc1ccc(CNCc2ccc(-c3ccc(-c4nc5cc(C(F)(F)F)ccc5[nH]4)cc3)cc2)cc1.O=C(O)C(F)(F)F [TCMDC-132724]	-6.92%	
CC[C@H]1CN(Cc2ccco2)CC[C@H]1CCCc1ccnc2ccc(O)cc12 [TCMDC-140336]	6.613%	
CCCCCC(C)N=C(Nc1ccc(C#N)cc1O)Nc1cccc(Cl)c1Cl (centres unmarked) [TCMDC-140222]	-21.37%	
COc1ccc(OCCCN2CCN(CC(c3ccc(F)cc3)N3CCN(C(C)C)CC3)CC2)c2ccccc12 (stereo not drawn) [TCMDC-135639]	74.93%	
Cc1ccccc1N1CCN(c2ccc(C(=O)Nc3ccccc3)cc2)CC1 [TCMDC-134565]	28.84%	
O=C(C=Cc1ccc(Cl)c(Cl)c1)NCCCCCN1CCC(CCCNC(=O)C2CC2c2ccccc2)CC1 (stereo not drawn) [TCMDC-139572]	-16.95%	
O=C(Nc1ccc(C(F)(F)F)cc1)c1cccc(S(=O)(=O)NC2CCN(Cc3ccccc3)C2)c1 (centres unmarked) [TCMDC-132484]	-13.38%	
CC(C)(CNCCOc1ccc(Cl)cc1)c1nc(-c2ccc(Cl)c(O)c2)c(-c2ccnc(N)n2)[nH]1 [TCMDC-141161]	36.73%	
O=C(/C=C/c1ccc(Cl)c(Cl)c1)NCCCN1CCC(c2c[nH]c3ccccc23)CC1 [TCMDC-139332]	45.36%	
COc1cc2ccccc2cc1OCCCN1CCN(CC(c2ccc(F)cc2)N2CCN(C(C)C)CC2)CC1 (stereo not drawn) [TCMDC-135496]	103.4%	
CCOC(=O)c1[nH]c(-c2cccnc2)nc1NC(=S)NCc1ccccc1 [TCMDC-138784]	-4.964%	
Cc1cccc(-c2nn(-c3ccccc3)cc2C(=O)Nc2nnc(C)o2)c1 [TCMDC-125039]	-1.826%	
Cc1ccc(C(=O)Nc2cc(S(=O)(=O)N3CCCC3)ccc2OCC(F)(F)F)cc1 [TCMDC-124325]	-29.62%	
NC(=O)c1cccc(Nc2nccc(Nc3ccc(Oc4ccc5ccccc5c4)cc3)n2)c1 [TCMDC-138600]	-22.11%	
COc1ccc(C(=O)Nc2ccc3oc(-c4ccc(C(F)(F)F)cc4)cc3c2)cc1CCCN(C)C [TCMDC-138694]	15.28%	
CC1CCCCN1CCCNc1ncc2c(-c3ccc(NC(=O)Nc4cc(C(F)(F)F)ccc4F)c(F)c3)nn(C)c2n1 (centres unmarked) [TCMDC-141608]	97.41%	
Cn1cncc1C(=O)NC1CCN(c2ccnc(Nc3ccc(F)cc3)n2)C1 (stereo not drawn) [TCMDC-133600]	-9.129%	
O=c1[nH]c(NCCCNCc2cc3c(Cl)cc(Cl)cc3[nH]2)nc2ccsc12 [TCMDC-139925]	-0.4742%	
